The results in this text go back to PubChem BioAssay AID504321 (NMMLSC, 2011).

Calls of active or inactive are those of the source.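 How the source made its calls: active means GFP response vs DMSO above 150% with enough events counted; inconclusive means fewer than 70 events counted for a yeast strain; inactive means the rest.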

A short description of this assay: MEP2-GFP expression modulation in yeast, confirmation, flow cytometry, third cherry pick, S. cerevisiae (AID 504321).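 Further: median per-cell GFP fluorescence by flow cytometry across all yeast cells; ratio of sample to DMSO median GFP so 100% equals the DMSO level.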 As to conditions: S. cerevisiae MEP2-GFP strain, 3 h, at 10 µM, active compounds read high. For orientation: A flow cytometer gives signals particle by particle.
As to `CN(C)C(=O)Oc1ccnc2cc(Cl)ccc12`, the GFP response vs DMSO is 108% (inactive).
In the case of `C/C(O)=C(\C#N)C(=O)Nc1cc(Br)ccc1Br`, the GFP response vs DMSO was 112% (inactive).
Under `CCN1CCN(c2ncnc3ccc(Br)cc23)CC1` stands 112% (inactive); under `CN1CCN(c2ncnc3ccc(Br)cc23)CC1`, 101% (inactive); under `Cc1ccc2c(c1N)C(=O)c1ccccc1C2=O`, 103% (inactive).
Under `CN(C)C(=O)Oc1ccc(Cl)c2cccnc12` stands 110% (inactive).
